The campaign covered roughly 300,000 compounds. About 5,200 (1.7%) were called active. The sample holds actives, similar compounds and a random draw of the others, so the mix is not that of the screen. A number with no mark means an inactive call.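 The calls were made as follows: active = mean replicate activation of at least 50% with a set share of replicates each reaching 50%; inconclusive = only one of those two conditions met; inactive = mean below 50% and too few replicates reaching it.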
Assay: HSF-1 response element luciferase induction – NIH3T3-HGL cells, MG132 stress, luminescence, single point, primary screen (AID 504408);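 also: 0% = median of the neutral control wells and 100% = twice that signal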
Details: NIH3T3-HGL HSF-1 luciferase reporter, MG132, 8 h; at 9 µM; stronger effect = higher value; 100% = twice DMSO control signal

First: Cc1c(C)n2c(SCC(=O)NC3CCCC3)nnc2[nH]c1=O
Second: O=C(COc1cccc2c1CCNC2=O)NC1CCCCC1
The activation of the first is lower: -15.2% for the first, -2.8% for the second.

Going from `COc1ccc(/C=C(/NC(=O)c2ccc(C)cc2)c2nc3ccccc3[nH]2)cc1OC` to `COc1ccc(NC(=O)c2cc(-c3ccc(C)cc3)on2)cc1`, the activation falls from -0.506% to -4.41%.

Compared with `CCC(=O)/C(=C(/O)c1ccccc1)c1nc2ccccc2[nH]1`, `CCCNC(=O)c1cnc(-c2ccccc2)nc1-c1ccccc1` is higher in activation: 4.66% for the first, 23.9% for the second.

Compared with `Cc1ccc(C)c(OCCC(=O)Nc2cccc(S(=O)(=O)N3CCCC3)c2)c1`, `CC(OC(=O)c1ccc(S(=O)(=O)N2CCOCC2)cc1)c1ccccc1` (stereo unspecified) is higher in activation: -4.4% for the first, 13.9% for the second.

First: N#CC1(NC(=O)COC(=O)CSc2ccc(F)cc2)CCCCC1
Second: CCCNC(=O)c1onc(CSc2ccc(F)cc2)c1C(=O)NC(C)C
The activation of the first is higher: 0.517% for the first, -0.0105% for the second.

Going from `CCN(CC(=O)Nc1c(F)cccc1F)C(=O)c1ccc(Sc2nncn2C)c([N+](=O)[O-])c1` to `Cc1c(NC(=O)CN(C)CC(=O)Nc2ccc(F)c(F)c2F)c(=O)n(-c2ccccc2)n1C`, the activation rises from -3.26% to 1.95%.

Compared with `COc1cc(C(=O)NCC(=O)NCCSc2ccc(Br)cc2)cc(OC)c1OC`, `COc1ccc(OCCCC(=O)OC(C)C(=O)Nc2ccccc2[N+](=O)[O-])cc1` (stereo unspecified) is higher in activation: 7.39% for the first, 10.9% for the second.

Compared with `Cc1ccccc1CSCC(=O)NC(=O)NC(C)(C)C`, `Cc1cc(NC(=O)c2ccccc2C)no1` is higher in activation: 5.08% for the first, 26.1% for the second.

First: O=C(COc1coc(CN2CCN(c3ccccc3)CC2)cc1=O)N1CCc2ccccc21
Second: COc1ccc(N2CCN(C(=O)COC(=O)c3cccc(S(=O)(=O)Nc4ccccc4OC)c3)CC2)cc1
The activation of the first is lower: 1.05% for the first, 5.51% for the second.

Going from `Cc1cc(NC(=O)CSc2nc3cc(Cl)ccc3c(=O)n2Cc2ccco2)no1` to `O=c1[nH]c(CSc2ncc(-c3ccc(F)cc3)n2Cc2ccco2)nc2ccccc12`, the activation rises from 1.94% to 41.8%.

First: O=C(NCCSc1ncc(-c2ccccc2)[nH]1)c1ccco1
Second: O=C(Nc1cccnc1Cl)c1cc(-c2ccccc2O)on1
The activation of the first is lower: 10.6% for the first, 11.3% for the second.

First: CCCCOc1ccc(-c2ncc(C(=O)OCC)c(N)n2)cc1
Second: CCCCCN1CC(O)=C(c2nc(-c3ccc(Cl)cc3)cs2)C1=N
The activation of the first is higher: 23.3% for the first, -2.24% for the second.

Compared with `CC(C)Nc1nnc(SC(C)C(=O)N(C)C2CCCCC2)s1` (stereo unspecified), `O=C(NC1CCCCCC1)c1cccnc1Sc1ccc(Cl)cc1` is lower in activation: 7.73% for the first, -8.73% for the second.

Compared with `N#CC(=C1SC=CS1)c1nc(-c2ccccc2)cs1`, `Cc1cc(Nc2ccc(Br)cc2)nc2ccccc12` is lower in activation: 44.5% for the first, 0.857% for the second.

First: O=C(COc1ccccc1Cl)Nc1ccccc1C(=O)NC1CC1
Second: CC(Oc1ccc(F)cc1)C(=O)Nc1ccccc1C(=O)NC1CC1 (stereo unspecified)
The activation of the first is lower: -14.4% for the first, 6.2% for the second.

Going from `CN(C)CCN(C(=O)CN1C(=O)c2ccccc2C1=O)c1nc2cc3c(cc2s1)OCCO3` to `CCOC(=O)C1=C(C)N=C2c3ccccc3C(=O)C2C1c1ccc(Br)cc1` (stereo unspecified), the activation falls from 16% to -1.71%.

Going from `CN(CC(=O)Nc1cccc(F)c1)C(=O)C1=COCCO1` to `Cc1csc(NC(=O)C2=COCCO2)n1`, the activation rises from 3.81% to 13%.

Going from `O=C1CCCC2=C1C(c1ccccc1)n1c(s/c(=C/c3cccc(F)c3)c1=O)=N2` (stereo unspecified) to `O=C1CC2(CCN(C(=O)COc3ccc(F)cc3)CC2)Oc2ccccc21`, the activation rises from -4.55% to 12%.

Going from `COc1ccc(CNS(=O)(=O)c2cc3c4c(c2)CCN4C(=O)CC3)cc1` to `COc1ccc2c(c1)CCc1c(C(=O)N3CCc4ccccc4C3)noc1-2`, the activation falls from 30.7% to 6.07%.

Going from `COc1ccccc1OCCCCCCN1CCN(C)CC1` to `CCOc1cc(N2CCOCC2)c(OCC)cc1NC(=O)COc1cccc2cccnc12`, the activation falls from -3.8% to -23%.

Compared with `Cc1n[nH]c(=O)c2c(NC(=O)CSc3ccccc3F)oc(C)c12`, `CCN(C(=O)COC(=O)c1sccc1C)c1c(N)n(Cc2ccccc2)c(=O)[nH]c1=O` is lower in activation: 6.59% for the first, -3.51% for the second.

First: COc1ccc2oc(=O)c(C(=O)N3CCCC3)cc2c1
Second: O=C(c1cc(COc2c(F)cccc2F)on1)N1CCSCC1
The activation of the first is lower: 6.28% for the first, 13.6% for the second.

First: O=C(NCCN1CCCC(O)C1)c1cc(COc2c(F)cccc2F)on1 (stereo unspecified)
Second: S=C(NCc1ccc(Cl)cc1)NC1CCCCC1
The activation of the first is lower: -5.99% for the first, 18.1% for the second.

Going from `CC(C)CN(C(=O)COC(=O)c1ccc(Cl)c(N)c1)c1c(N)n(Cc2ccccc2)c(=O)[nH]c1=O` to `O=C(COC(=O)c1ncc(Cl)c(Cl)c1Cl)NNC(=O)c1ccccc1`, the activation rises from -19.5% to 3.3%.

Compared with `CS(=O)(=O)c1ccc(Cl)c(NC(=O)COC(=O)c2ncc(Cl)c(Cl)c2Cl)c1`, `CC(C)c1cc(CN2CCOCC2)cc(C(C)C)c1O` is higher in activation: 2.63% for the first, 4.46% for the second.

For `O=C(/C(=C/c1cccc(Cl)c1)c1nc2ccccc2[nH]1)c1ccccc1`, the activation was 199% (active).
For `Cc1cc(NC(=O)CSCc2ccccc2C)no1`, the activation was 56.3% (active).
In the case of `Clc1cccc(-c2nc3nc4ccccc4nc3n2Cc2ccco2)c1`, the activation is reported as 79.2% (active).
In the case of `CCOC(=O)c1cnc(-c2ccccc2)nc1Oc1ccc(C)cc1`, the activation is reported as 88.3% (active).
In the case of `N#CC(=C1CCCC1)c1nc(-c2ccc(Cl)cc2)cs1`, the activation is reported as 62.5% (active).
With `Cc1cccc(C2C3=C(CCCC3=O)N=C3c4ccccc4C(=O)C32)c1` (stereo unspecified) the activation was 78.2% (active).
With `COc1ccc2c(c1)CCc1c(C(=O)N3CCCC3)noc1-2` the activation was 54.9% (active).
With `CC1CN(C(=O)c2cc(COc3c(F)cccc3F)on2)CCN1C` (stereo unspecified) the activation was 52.1% (active).
In the case of `O=C(NC1CCCCC1)c1ccc(-c2ccc(Cl)cc2)o1`, the activation is reported as 67.1% (active).
In the case of `Oc1c(C(c2ccccn2)N2CCOCC2)ccc2cccnc12` (stereo unspecified), the activation is reported as 73.3% (active).
With `Cc1ccc(O)c(NC(=O)c2cc(-c3ccco3)on2)c1` the activation was 113% (active).

Reference: PubChem BioAssay AID504408 (Broad Institute, 2011)
